Experimental findings from publication PMC5540273 (PLoS ONE, 2017) are described below.
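Note: KINOMEscan kinase panel screen.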

This assay concerns PFTAIRE2. Particulars: concentration: 1 μM,replicates: in singlicate; n = 1.
Consider `CCn1c(-c2nonc2N)nc2c(C#CC(C)(C)O)nc(OCCN)cc21.Cl.Cl` [GSK902056], for which the “%Inh” value came out at 0%.

On to `COc1ccc(C[C@@H](CN)NC(=O)c2cc(Br)c(-c3ccnc4[nH]ccc34)s2)cc1.Cl.Cl` [GSK1389063], for which the “%Inh” value amounted to 3%.

As for `Cc1ccc2c(-c3ccncc3)c(-c3ccc(F)cc3)nn2c1.Cl` [GW461484], the “%Inh” value worked out at 0%.

As to `Cl.Cl.NC[C@H](Cc1ccc(C(F)(F)F)cc1)NC(=O)c1cc(Br)c(-c2ccnc3[nH]ccc23)s1` [GSK1487252], the “%Inh” value is recorded as 5%.

Take `O=C(NCCCN1CCOC1=O)c1cnc(NCc2cc(Cl)ccc2Cl)nc1NC1CCCC1`: the “%Inh” value was determined as 0%.

As for `C=CC(=O)Nc1cc2c(Nc3ccc(F)c(Cl)c3)ncnc2cc1OCCCN1CCOCC1` [GW781483], the “%Inh” value came to 15%.

As for `NC(=O)c1cc(-c2ccccc2)cc2c(C3CCNCC3)c[nH]c12` [GSK301362], the “%Inh” value worked out at 21%.

For `C[C@@H]1CCN(C(=O)CC#N)C[C@@H]1N(C)c1ncnc2[nH]ccc12`, the “%Inh” value turned out to be 0%.

Regarding `Cc1occc1-c1nc(N)c(OC[C@@H](N)Cc2c[nH]c3ccccc23)cc1-c1cc2c(C)n[nH]c2cn1` [GSK1660450], the “%Inh” value is 100%.

Take `C[C@H]1Oc2cc(cnc2N)-c2c(nn(C)c2C#N)CN(C)C(=O)c2ccc(F)cc21`: the “%Inh” value is 10%.

For the molecule `CN(C)CC(O)COc1ccc(Nc2nccc(-c3cnn4nc(N5CCOCC5)ccc34)n2)cc1` (stereo not drawn) [GW767488], the “%Inh” value was determined as 16%.

On to `CCN(CC)CCCCNc1ncc2cc(-c3c(Cl)cccc3Cl)c(NC(=O)NC(C)(C)C)nc2n1`, for which the “%Inh” value is recorded as 0%.

Turning to `Cl.Cl.NC[C@H](CC1CCCCC1)NC(=O)c1cc(Br)c(-c2ccnc3[nH]ccc23)s1` [GSK1581427], the “%Inh” value is reported as 63%.

Take `CN(C)CCOc1ccc(-c2cc(-c3c[nH]nc3-c3ccccn3)ccn2)cc1` [GW835314]: the “%Inh” value was found to be 19%.

Consider `CNC(=O)c1ccccc1Sc1ccc2c(/C=C/c3ccccn3)n[nH]c2c1`, for which the “%Inh” value came out at 14%.

As for `O=C(NCCNc1ccnc(NCc2ccc(F)cc2)n1)c1cc2ccccc2s1` [GSK1379944], the “%Inh” value was determined as 7%.

As to `Cc1cc2cn[nH]c2cc1-c1cccc2c(N)c(C(N)=O)nnc12`, the “%Inh” value was 29%.

With `CC(C)N1C(=O)Cc2cc(Nc3ncc(C(F)(F)F)c(NCc4cccc(S(C)(=O)=O)c4)n3)ccc21`, the “%Inh” value is listed as 6%.

With `Cl.Oc1cc(-c2nc(-c3ccccc3)[nH]c2-c2ccncc2)ccc1Cl` [SB-386023], the “%Inh” value was found to be 23%.

Take `CC(C)Nc1cc(-c2ccc3c(N)n[nH]c3c2)nc(N)n1` [GSK2221681]: the “%Inh” value is reported as 10%.

For `Cc1ccc(-n2nc(C(C)(C)C)cc2NC(=O)Nc2ccc(OCCN3CCOCC3)c3ccccc23)cc1` [GW839464], the “%Inh” value amounted to 0%.

As to `C[C@@H](Oc1cc(-c2cnn(C3CCNCC3)c2)cnc1N)c1c(Cl)ccc(F)c1Cl`, the “%Inh” value was found to be 1%.

For `Cc1n[nH]c2ccc(-c3cc(OC[C@@H](N)Cc4ccccc4)cnc3-c3ccoc3)cc12.O=C(O)C(F)(F)F.O=C(O)C(F)(F)F` [GSK507358], the “%Inh” value was found to be 0%.

Turning to `CCN(CC)CCOc1ccc(Nc2ncc3cc(-c4c(Cl)cccc4Cl)c(=O)n(C)c3n2)cc1` [SB-601273], the “%Inh” value is 19%.

`Cl.Cl.Nc1nc(-c2ccc3c(N)n[nH]c3c2)cc(N2CCCC(NC(=O)c3ccccc3)C2)n1` (stereo not drawn) [GSK2286775]: the “%Inh” value amounted to 18%.

Consider `Cc1cc(C(=O)Nc2ccc(Oc3ccc4nc(NC(=O)C5CC5)cn4n3)cc2)nn1-c1ccccc1`, for which the “%Inh” value worked out at 0%.

`Nc1nc(Nc2ccccc2)cc(-c2ccc3c(N)n[nH]c3c2)n1` [GSK2225749]: the “%Inh” value is listed as 15%.
